# According to the supplement of paper PMC11865577:
# Where a name gives a salt, the structure may show the parent alone.
# How the values were obtained:
# Assay in all cases: normalised indicator fluorescence (fraction of RNA + indicator signal without compound); higher = less displacement of indicator (weaker competition)
# Conditions in all cases: compound concentration: 5 uM, 30 min
# [1] = tested on: hsa-mir-191 loop
# Outline: (§1)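 Displacement screen in 96-well plates: TO-PRO-1 or TO-PRO-3 indicator with RNA in 20 mM phosphate pH 7.0, 20 mM NaCl, 80 mM KCl. Each compound was added as 0.25 μL of 1 mM DMSO stock (about 5 uM final), and fluorescence was read after 30 min on an Infinite 200 PRO (excitation 485 or 620 nm). Values are indicator fluorescence after subtracting the buffer-plus-indicator blank, divided by the no-compound RNA-plus-indicator signal. Each is the mean of two independent experiments.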
# [2] = tested on: hsa-mir-21 loop
# Outline: as §1
# [3] = tested on: hsa-mir-221 loop
# Outline: as §1
# [4] = tested on: hsa-mir-374a loop
# Outline: as §1
# [5] = tested on: hsa-mir-6850 loop
# Outline: as §1
# [6] = indicator: TO-PRO-1 0.1 uM, RNA concentration: 0.1 uM
# [7] = indicator: TO-PRO-3 0.5 uM, RNA concentration: 0.5 uM
SMILES,"normalised indicator fluorescence [1, 6]","normalised indicator fluorescence [1, 7]","normalised indicator fluorescence [2, 6]","normalised indicator fluorescence [2, 7]","normalised indicator fluorescence [3, 6]","normalised indicator fluorescence [3, 7]","normalised indicator fluorescence [4, 6]","normalised indicator fluorescence [4, 7]","normalised indicator fluorescence [5, 6]","normalised indicator fluorescence [5, 7]"
O=C(/C=C/C=C/c1ccc2c(c1)OCO2)N1CCCCC1 [Piperine],1.02,1.01,0.903,1.05,0.997,0.908,1.16,1.16,1.13,1.04
C[C@H](CCC(=O)NCCS(=O)(=O)O)[C@H]1CC[C@H]2[C@@H]3[C@@H](O)C[C@@H]4C[C@H](O)CC[C@]4(C)[C@H]3CC[C@]12C [Tauroursodeoxycholic Acid],1.03,1.01,0.892,1.01,1.02,1.05,1.06,1.13,0.975,1.02
CC(C)c1cc(C(C)C)c(CC(=O)NS(=O)(=O)Oc2c(C(C)C)cccc2C(C)C)c(C(C)C)c1 [Avasimibe],1.05,1.12,0.952,1.08,1.05,1.03,1.08,,0.985,0.948
CC(C)OC(=O)CCC/C=C\C[C@@H]1[C@@H](CC[C@@H](O)CCc2ccccc2)[C@H](O)C[C@@H]1O [Latanoprost],1.01,1.03,0.985,0.978,1.01,1.05,1.01,1.06,1.06,1.04
CN1CCN(c2ccc(C(=O)Nc3n[nH]c4ccc(Cc5cc(F)cc(F)c5)cc34)c(NC3CCOCC3)c2)CC1 [Entrectinib],1.11,1.04,1.04,1.04,1.04,1.18,1.09,1.56,1.01,1.03
Cn1cc(-c2ccc3c(c2)CCN3C(=O)Cc2cccc(C(F)(F)F)c2)c2c(N)ncnc21,1.04,1.1,1.06,1.07,1.08,1.03,1.23,1.18,0.993,1.18
CC1(C)OC(=O)C=C[C@]2(C)[C@H]3CC[C@@]4(C)[C@H](c5ccoc5)OC(=O)[C@H]5O[C@]54[C@]3(C)C(=O)C[C@@H]12 [Obacunone],1.07,1.03,1.06,1.08,1.12,1.07,1.11,1.09,0.979,1.05
C[C@@H]1O[C@@H](O[C@@H]2[C@@H](O)[C@H](OCCc3ccc(O)c(O)c3)O[C@H](CO)[C@H]2OC(=O)/C=C/c2ccc(O)c(O)c2)[C@H](O)[C@H](O)[C@H]1O [Verbascoside],1.1,1.02,1.13,1.01,1.07,0.949,1.46,1.14,1.02,1.02
O=C(NC(Cc1cc(=O)[nH]c2ccccc12)C(=O)O)c1ccc(Cl)cc1 (centres undefined) [Rebamipide],1.07,1.14,0.99,1.03,1.08,1.04,1.1,1.13,1.19,1.03
Cc1oncc1C(=O)Nc1ccc(C(F)(F)F)cc1 [Leflunomide],0.986,0.97,0.91,1.03,1,1.11,1.11,1.36,0.838,1.01
C1CCN2C[C@@H]3C[C@@H](CN4CCCC[C@@H]34)[C@H]2C1 [(-)-Sparteine sulfate pentahydrate],0.913,1.02,0.863,1.2,1.09,1.06,1.14,1.14,0.921,1.05
CN(C)CCCN1c2ccccc2CCc2ccc(Cl)cc21 [Clomipramine hydrochloride],1,1.1,0.961,0.987,1.07,1.01,1.14,1.02,0.864,1.08
COc1ccc([C@@H]2OC[C@H]3[C@@H]2CO[C@@H]3c2ccc(O[C@@H]3O[C@H](CO)[C@@H](O)[C@H](O)[C@H]3O)c(OC)c2)cc1OC [Forsythin],1.06,1.04,0.926,0.988,0.939,1.04,1.09,1.09,0.927,1.07
COc1c(C)cnc(Cn2cnc3c(Cl)nc(N)nc32)c1C,1.04,1.04,0.99,1.04,1.01,1.06,1.19,1.09,1.02,1.05
CO[C@@H]1[C@H](N(C)C(=O)c2ccccc2)C[C@H]2O[C@]1(C)n1c3ccccc3c3c4c(c5c6ccccc6n2c5c31)C(=O)NC4 [Midostaurin],1.16,1.04,1.09,1.06,1.18,0.972,,1.43,1.02,1.02
O=C(Nc1nc2ccc(NC(=O)C34CC5CC(CC(C5)C3)C4)cc2s1)c1ccccc1,1,1.02,0.991,1.02,1.14,1.05,1.1,1.06,0.997,0.982

SMILES,"normalised indicator fluorescence [1, 6]","normalised indicator fluorescence [1, 7]","normalised indicator fluorescence [2, 6]","normalised indicator fluorescence [2, 7]","normalised indicator fluorescence [3, 6]","normalised indicator fluorescence [3, 7]","normalised indicator fluorescence [4, 6]","normalised indicator fluorescence [4, 7]","normalised indicator fluorescence [5, 6]","normalised indicator fluorescence [5, 7]"
CC1(C)CC(=O)c2c(C(F)(F)F)nn(-c3ccc(C(N)=O)c(N[C@H]4CC[C@H](O)CC4)c3)c2C1,1.03,1.03,0.989,1.04,0.978,1.18,1.01,1.13,0.777,0.989
CCNC(=O)c1[nH]nc(-c2cc(Cl)c(O)cc2O)c1-c1ccc(OC)cc1,1.01,1.05,1.05,1.06,1.02,0.975,1.11,1.11,0.952,1.05
Cc1c(F)cc(C(=O)NC2CC2)cc1-c1ccc(C(=O)NCC(C)(C)C)cn1 [Losmapimod],0.997,1.02,0.887,1.04,1.07,1.08,1.06,1.13,0.95,1.06
Fc1ccc(-c2nc3n(c2-c2ccncc2)CCS3)cc1,1.08,1.08,0.993,1.02,1.07,1.13,1.09,1.18,0.947,1.04
COC1=C(OC)C(=O)C(CCCCCCCCCCO)=C(C)C1=O [Idebenone],1.04,1.05,0.937,1.04,1.02,1.04,1.04,1.03,0.917,1.02
O=C(COc1ccc(Cl)cc1)NC1CCC(NC(=O)COc2ccc(Cl)cc2)CC1 (centres undefined),1.03,1.04,0.954,1.03,1.05,1.01,1.07,1.08,0.894,1.05
Oc1cc(O)c2c(c1)O[C@H](c1ccc(O)c(O)c1)[C@@H](O)C2 [Cianidanol],1.01,1.07,0.93,1.06,1.16,1.07,1.26,1.17,1,1.07
CC(=O)O[C@H]1C[C@@]2(C)[C@@H](C[C@@H](O)[C@H]3[C@@]4(C)CC[C@@H](O)[C@@H](C)[C@@H]4CC[C@@]32C)/C1=C(\CCC=C(C)C)C(=O)O [Fusidine],0.992,1.01,0.976,1.08,1.04,1.02,1.15,1.21,1.06,1.06
Cn1cc(C2=C(c3cn(CCCSC(=N)N)c4ccccc34)C(=O)NC2=O)c2ccccc21 [Ro 31-8220 Mesylate],1.38,0.894,,0.929,,0.947,,1.02,1.08,0.859
N#Cc1c(NC(=O)c2cccc3ccccc23)sc2c1CCCC2,1.04,0.988,1.02,1.01,0.919,1.02,,0.983,1.08,1.02
CCOc1cc(C(=O)N2CCC(N3CCN(C)CC3)CC2)ccc1Nc1ncc2c(n1)N(C1CCCC1)c1ccccc1C(=O)N2C,1.09,1.04,0.946,1.01,1.03,1.01,1.07,1.1,0.938,1
C[S+]([O-])c1ccc(-c2nc(-c3ccc(F)cc3)c(-c3ccncc3)[nH]2)cc1 (centres undefined),0.969,1.02,1.05,1.02,1.01,1.05,1.07,1.04,1.08,1.04
C[C@@H]1O[C@@H](O[C@H]2[C@H](Oc3cc(O)c4c(c3)O[C@H](c3ccc(O)cc3)CC4=O)O[C@H](CO)[C@@H](O)[C@@H]2O)[C@H](O)[C@H](O)[C@H]1O [Naringin],0.96,1.09,0.933,1.08,1.06,1.04,1.14,1.21,0.897,1.09
Oc1ccc(OCc2ccccc2)cc1 [Monobenzone],0.997,1.15,0.955,1.11,1.03,1.17,1.27,1.27,0.909,1.06
O=C1CCc2ccccc2C1 [Beta-Tetralone],1.04,1.06,1.05,1.04,1.04,1.06,1.07,1.02,0.996,1.08
COc1ccc(-c2coc3cc(O)ccc3c2=O)cc1O [Calycosin],1.08,1.02,1,1.06,1.03,1.08,1.01,1.25,1.01,1.07
